Pf growth 48h: P. falciparum growth inhibition at 48 hours (one generation); P. falciparum luciferase growth in erythrocytes, 48 h; Potency, µM (series often up to 28.7 µM), actives largely listed as inhibitors; 310,000 tested, 5.9% active; AID 504832
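Firefly luciferase activity from engineered P. falciparum reports growth; inhibitors lower the luminescent signal. Cultures contained 2% hematocrit erythrocytes at 0.1% final parasitemia.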
Pf growth 96h: P. falciparum growth inhibition at 96 hour, primary screen for plastid delayed-death inhibitors; 320,000 tested, 6.9% active; P. falciparum luciferase reporter growth, 96 h; AID 504834; Potency, µM (top dose mostly 28.7 µM), usual class: inhibitors
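Two-generation exposure (96 h) targets delayed-death phenotype. Reporter parasites carrying integrated firefly luciferase, in red cells at 2% hematocrit and 0.05% parasitemia final, kept at 37 C, 5% CO2; luminescence loss indicates inhibition.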
RE007 growth inh: less growth of the S. pombe RE007 Vpr strain; Potency, µM (series often up to 92.2 µM), usual class: inhibitors; AID 651644; S. pombe RE007 Vpr strain, BacTiter-Glo ATP luminescence, 24 h; 360,000 tested, 0.21% active; active = well fitted falling curve with a large enough effect; inconclusive = small, poorly fitted or top-dose-only effect; inactive = no such curve, though single readings can be large or run the other way; also: nearly all actives have a fitted effect of over 50% in size
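Fission yeast RE007 carrying one integrated HIV-1 vpr copy, seeded at OD 0.01 in PMG+AL medium with 23 nL pinned compound. Grown 24 h at 30 degrees; viability read by BacTiter-Glo luminescence after 5 min.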
SARS PLP yeast: inhibitors of SARS-CoV papain-like protease in yeast; S. cerevisiae expressing SARS-CoV PLpro, growth rescue; Potency, µM (titrated, usually from 32.9 µM), usual class: activators; 330,000 tested, 0.19% active; AID 485353; calls by dose curve; also: nearly all actives have a fitted effect of over 55% in size
NS1 inh: blocks influenza NS1 protein function; Potency, µM (highest dose often 46.1 µM); 270,000 tested, 0.4% active; AID 2326; calls by dose curve; also: actives are rising curves; nearly all actives have a fitted effect of over 50% in size
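Read-out: OD600 growth recovery of NS1-expressing budding yeast. Cells grown overnight at 30C in -URA glucose medium, washed, resuspended and diluted 1:100 in 2% galactose assay medium, pH 6.0. Same strain lacking NS1 served as positive control.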
Each line names hits and unclear results; the compound was inactive in the other large screens. An excerpt weighted towards active compounds, which were near 9.5% of everything screened. Unless noted, calls follow the shape of the dose curve; as a rule, active = well fitted inhibition curve with a large enough effect; inconclusive = small, poorly fitted or top-dose-only effect, or another doubt; inactive = no such curve, though single readings can be large or run the other way.

Cc1cc(C)n(-c2nnc(N3CCN(c4ccc(F)cc4)CC3)nn2)n1	Pf growth 48h inconclusive, Pf growth 96h 0.37µM (no result: NS1 inh)
CCN(CCO)C1CC(=O)N(c2ccccc2C)C1=O (stereo not drawn)	RE007 growth inh 22µM
CC1CCCCC1NC(=O)c1ccc(CSc2nc3ccncc3[nH]2)cc1 (stereo not drawn)	Pf growth 48h inconclusive, Pf growth 96h 5.2µM
COC(=O)Cn1c(=NC(=O)c2ccc([N+](=O)[O-])s2)sc2cc(Br)ccc21	Pf growth 48h inconclusive, Pf growth 96h 0.83µM (no result: RE007 growth inh)
COc1ccccc1C1(CC(=O)O)CCOC(C(C)C)C1 (stereo not drawn)	none
CC(C)c1[nH]nc2c1C(c1cccc(OC(=O)N3CCOCC3)c1)C(C#N)=C(N)O2 (stereo not drawn)	Pf growth 96h 12µM
Cc1cnc(C(=O)Nc2nnc(SCc3c(Cl)cccc3Cl)s2)cn1	Pf growth 48h 2.6µM, Pf growth 96h 2.9µM
C[C@@H](CNC(N)=O)NC(N)=O	none (no result: Pf growth 48h, Pf growth 96h, RE007 growth inh, SARS PLP yeast)
Cc1nc2ccc(NC(=S)N3CCN(c4ccccn4)CC3)cc2nc1C	Pf growth 96h inconclusive
COc1ccc(CN2C(=NC(=O)COc3ccccc3)SC3CS(=O)(=O)CC32)cc1 (stereo not drawn)	Pf growth 48h inconclusive, Pf growth 96h inconclusive
Cc1ccc2occ(/C=N/NC(=O)c3ccncc3)c(=O)c2c1	Pf growth 96h 3.7µM
Cn1nc(C(=O)N2CCN(C(c3ccccc3)c3ccccc3)CC2)c2ccccc2c1=O	Pf growth 48h 4.65µM, Pf growth 96h 11.7µM
CCOc1ccc(C(c2c(NC(=O)c3ccco3)sc(C)c2C)N2CCOCC2)cc1 (stereo not drawn)	Pf growth 48h 5.2µM, Pf growth 96h 13µM (no result: NS1 inh)
COc1ccc([C@]23Cc4ccccc4C(O2)c2c(cc(-c4ccccc4)oc2=O)O3)cc1	Pf growth 48h inconclusive, Pf growth 96h inconclusive (no result: RE007 growth inh)
Cc1cc(Br)ccc1NC(=O)CN(C)C(=O)CSCc1ccccc1	none (no result: NS1 inh)
COCCCNc1nc2ccccc2nc1NS(=O)(=O)c1cc(Cl)ccc1Cl	none
NC1=NC(S)C2N=CN=C2N1 (stereo not drawn)	Pf growth 48h inconclusive, Pf growth 96h 7.57µM (no result: RE007 growth inh, SARS PLP yeast, NS1 inh)
Cc1cc(S(=O)(=O)NC(C)c2nnc3ccccn23)ccc1Br (stereo not drawn)	none (no result: Pf growth 48h, Pf growth 96h, NS1 inh)
CC(C)N1CCc2c(sc(NC(=O)c3ccc4ccccc4c3)c2C(N)=O)C1	Pf growth 48h 10µM, Pf growth 96h 9.3µM
O=CN1Cc2[nH]c3ccccc3c2N(c2ccc(Cl)cc2)C1=O	Pf growth 96h 9.28µM (no result: Pf growth 48h)
Cc1ccc(C)c(-n2ccnc2SCC(=O)c2c(N)n(C3CC3)c(=O)[nH]c2=O)c1	Pf growth 96h inconclusive (no result: NS1 inh)
Cc1ccc(NC(=S)N2CC(C)OC(C)C2)cc1C (stereo not drawn)	Pf growth 96h inconclusive
CC(=O)N1c2ccc(S(=O)(=O)N3CCC(C(=O)NCc4ccccc4Cl)CC3)cc2CC1C (stereo not drawn)	Pf growth 48h inconclusive, Pf growth 96h 9.3µM
O=C(NCc1nnnn1-c1ccc(F)cc1)c1ccc([N+](=O)[O-])o1	Pf growth 48h inconclusive (no result: NS1 inh)
CSCCC(NC(=O)c1ccc(Cl)cc1Cl)C(=O)NCC(c1cccs1)N(C)C (stereo not drawn)	none (no result: Pf growth 48h, Pf growth 96h, SARS PLP yeast, NS1 inh)
C#CCOCCOCCOCCNc1nc(N2CCN(C(=O)[C@H]([C@@H](C)CC)n3cc([C@@H](N)CC(C)C)nn3)CC2)nc(N2CCN(C(=O)[C@H](Cc3cc4ccccc4[nH]3)n3cc([C@@H](N)CC(C)C)nn3)CC2)n1	Pf growth 48h 10µM, Pf growth 96h 3.3µM (no result: RE007 growth inh)
O=S(=O)(c1ccc(F)cc1)N1CCN(CC(O)COc2ccccc2F)CC1 (stereo not drawn)	none
COC(=O)Cc1ccc(NC(=O)c2ccc(Br)o2)cc1	none
CCCCn1c(N)c(S(=O)(=O)c2ccc(C)cc2)c2nc3ccccc3nc21	Pf growth 48h inconclusive, Pf growth 96h 11.7µM, NS1 inh inconclusive
c1ccc(-c2nnc(-c3ccccn3)nn2)nc1	none (no result: Pf growth 48h, Pf growth 96h, SARS PLP yeast)
CCC(C)NS(=O)(=O)c1ccc(S(=O)(=O)Nc2cc3c(cc2C(C)=O)OCO3)cc1 (stereo not drawn)	Pf growth 96h 9.28µM
O=S(=O)(CCSc1nc2ccccc2s1)c1nc2ccccc2s1	Pf growth 48h 12µM
CCn1cc(CN2CCC(n3nccc3NC(=O)CCc3ccccc3)CC2)cn1	NS1 inh inconclusive
